# Data taken from PubChem BioAssay (Tox21).
# “And” between values parts separate entries of the source, which are not always exact repeats. Equal values may be shown once. Results filed as inconclusive are left out. A call without a number means that no potency is given here. The source holds several records for some structures; these can differ, active in one and inactive in another. The source made the active and inactive calls. Unless noted, calls come from the whole dose curve.
# What was measured:
# [1] = qHTS assay to identify small molecule agonists of the sonic hedgehog signaling (Shh) pathway (AID 1259368);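 note: NIH/3T3-derived 3T3Gli1-Luc cells carrying a stable Gli1-driven firefly luciferase reporter; series mostly up to about 92 µM; nearly all actives have a fitted effect of over 15% in size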
# In short: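 Luminescence was read after 30 min at room temperature with luciferase reagent. Before that, 3T3Gli1-Luc cells (NIH/3T3 clone, stable Gli1-Luc reporter; 2,000/well) were exposed to compounds for 24 hr at 37C, 5% CO2, compounds being added 4 hr post-plating.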
# [2] = qHTS assay to identify small molecule antagonists of the sonic hedgehog signaling (Shh) pathway (AID 1259369); note: nearly all actives have a fitted effect of over 45% in size; note: potency is the fitted concentration of half-maximal effect
# In short: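 Antagonist mode: compound added to 3T3 Gli1-Luc cells followed by conditioned-medium stimulation, 24 h at 37 C, 5% CO2. Inhibition taken as loss of Gli1-driven luciferase luminescence.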
# [3] = target: Estrogen receptor beta (Homo sapiens) (UniProt Q92731); test: qHTS assay to identify small molecule agonists of the estrogen receptor beta (ER-beta) signaling pathway (AID 1259377; active = well fitted activation curve with a large enough effect in the signal ratio in the repeat runs, not every such curve was filed as active; the % refers to the signal ratio)
# In short: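 Reporter cells (HEK293T, ER-beta-UAS-bla) receive compounds or DMSO after a 6 hr pre-incubation. They then incubate 16 hr at 37C/5% CO2, and fluorescence from LiveBLAzer B/G substrate is measured after 2 hours at room temperature.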
# [4] = target: Estrogen receptor beta (Homo sapiens) (UniProt Q92731); test: qHTS assay to identify small molecule antagonists of the estrogen receptor beta (ER-beta) signaling pathway (AID 1259378; active = well fitted inhibition curve with a large enough effect in the signal ratio in the repeat runs, not every such curve was filed as active; the % refers to the signal ratio; note: potency is the fitted concentration of half-maximal effect)
# In short: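 ER-beta-UAS-bla HEK293T (GripTite) cells in 2% charcoal-stripped FBS medium were preincubated 6 hr at 37C, dosed with compound, then stimulated with 1 nM E2 (final) for 16 hr; beta-lactamase reporter read by B/G FRET fluorescence after 2 hr substrate loading.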
# [5] = qHTS assay to identify small molecule agonists of the androgen receptor (AR) signaling pathway in the presence of an antagonist - cell viability counter screen (AID 1259379; active = well fitted curve in the direction sought with a large enough effect in the repeat runs; an effect the other way counts as inactive or inconclusive; note: nearly all actives have a fitted effect of over 25% in size; note: potency is the fitted concentration of half-maximal effect)
# In short: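 Cytotoxicity counter-screen run in the same wells as the nilutamide-challenged (3.0 µM final) AR agonist assay in MDA-kb2 cells. Compounds tested at 15 concentrations for 16 h, 37 °C without CO2; CellTiter-Fluor fluorescence read.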
# [6] = target: Androgen receptor (Homo sapiens) (UniProt P10275); test: qHTS assay to identify small molecule agonists of the androgen receptor (AR) signaling pathway in the presence of an antagonist (AID 1259381); note: nearly all actives have a fitted effect of over 15% in size
# In short: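 Agonist-mode confirmation run against 3.0 uM final nilutamide: compounds titrated at 15 concentrations onto MDA-kb2 MMTV-luciferase reporter cells. Luminescence measured with ONE-Glo following 16 hr incubation, 37C, 0% CO2.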
# [7] = qHTS assay to identify small molecule antagonists of the estrogen receptor beta (ER-beta) signaling pathway - cell viability counter screen (AID 1259382; active = well fitted curve in the direction sought with a large enough effect in the repeat runs; an effect the other way counts as inactive or inconclusive; note: series mostly up to about 92 µM; nearly all actives have a fitted effect of over 55% in size)
# In short: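 Cytotoxicity was measured in the same wells by CellTiter-Glo luminescence after 30 min at room temperature. Cells were ER-beta-bla HEK293T in charcoal-stripped serum, given compound together with 1 nM E2 and incubated 16 h at 37C.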
# [8] = target: Estrogen receptor (Homo sapiens) (UniProt P03372); test: qHTS assay to identify small molecule agonists of the estrogen receptor alpha (ER-alpha) signaling pathway in the presence of an antagonist (AID 1259383); note: top concentration of the series differs between compounds; nearly all actives have a fitted effect of over 15% in size
# In short: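 Agonist-mode confirmation run in the presence of 10.0nM (final) ICI-182,780 antagonist. The reporter was ERE-driven luciferase in VM7Luc4E2 cells, grown in charcoal-stripped serum. Cells were exposed to 15-concentration compound series for 22hr, then ONE-Glo luminescence was read.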
# [9] = qHTS assay to identify small molecule agonists or antagonists of the thyroid stimulating hormone receptor (TSHR) signaling pathway - wild type cell line counter screen (AID 1259384)
# In short: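 Wild-type HEK293 cells were plated 18 h at 37 C/5% CO2, pin-dosed with compound plus Ro20-1724 medium, held 30 min at room temperature, then given cAMP-d2 and anti-cAMP-cryptate; fluorescence was read after 1 h. Fifteen concentrations, triplicate.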
# [10] = target: Thyrotropin receptor (Homo sapiens) (UniProt P16473); test: qHTS assay to identify small molecule antagonists of the thyroid stimulating hormone receptor (TSHR) signaling pathway (AID 1259385); note: nearly all actives have a fitted effect of over 20% in size; note: potency is the fitted concentration of half-maximal effect
# In short: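 TSHR-HEK293 cells were plated and held 18 h at 37C/5% CO2, then given compound plus Ro20-1724 and stimulated with TSH at 1.5 ng/mL final. After 30 min at room temperature, cAMP was detected with cAMP-d2/anti-cAMP-cryptate (1 h) by fluorescence.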
# [11] = target: Progesterone receptor (Homo sapiens) (UniProt P06401); test: qHTS assay to identify small molecule agonists of the progesterone receptor (PR) signaling pathway (AID 1346784); note: nearly all actives have a fitted effect of over 30% in size
# In short: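 Reporter assay, GripTite PR-UAS-bla HEK 293T cells: 16 hr exposure to DMSO-dissolved compounds at 37C, 5% CO2, in steroid-depleted (2% charcoal-stripped FBS) medium; beta-lactamase measured by FRET fluorescence.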
# [12] = target: Progesterone receptor (Homo sapiens) (UniProt P06401); test: qHTS assay to identify small molecule antagonists of the progesterone receptor (PR) signaling pathway (AID 1346795; active = well fitted inhibition curve with a large enough effect in the signal ratio in the repeat runs, not every such curve was filed as active; the % refers to the signal ratio)
# In short: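 Stimulus R5020 at 1 nM final; cells HEK293T PR-UAS-bla; medium with 2% charcoal-stripped FBS; compound exposure 16 hr at 37C, 5% CO2; detection by FRET beta-lactamase substrate, 2 hr, room temperature.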
# [13] = qHTS assay to identify small molecule agonists of the progesterone receptor (PR) signaling pathway - cell viability counter screen (AID 1346799); note: nearly all actives have a fitted effect of over 45% in size; note: potency is the fitted concentration of half-maximal effect
# In short: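 Multiplexed viability read: CellTiter-Glo luminescence, 30 min RT, following LiveBLAzer FRET measurement on PR-UAS-bla HEK293T cells exposed to compounds 16 hr.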
# [14] = qHTS assay to identify small molecule antagonists of the TGF-beta/Smad signaling pathway - cell viability counter screen (AID 1346824; active = well fitted curve in the direction sought with a large enough effect in the repeat runs; an effect the other way counts as inactive or inconclusive; note: nearly all actives have a fitted effect of over 50% in size)
# In short: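 SBE-bla HEK 293T cells were plated overnight at 37 C, then given compounds in DMSO plus TGF-beta1 (added as 0.25 ng/mL solution) for 5 hr. After the bla read, CellTiter-Glo was added to the same wells and luminescence read after 30 min at room temperature.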
# [15] = qHTS assay to identify small molecule agonists of the TGF-beta/Smad signaling pathway - cell viability counter screen (AID 1346829; active = well fitted curve in the direction sought with a large enough effect in the repeat runs; an effect the other way counts as inactive or inconclusive; note: top concentration of the series differs between compounds; nearly all actives have a fitted effect of over 45% in size)
# In short: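 After overnight seating at 37 C and 5% CO2, reporter cells got compounds for 5 hr and FRET substrate for 2 hr; cell viability then came from CellTiter-Glo luminescence.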
# [16] = qHTS assay to identify small molecule agonists of the TGF-beta/Smad signaling pathway (AID 1346859; active = well fitted activation curve with a large enough effect in the signal ratio in the repeat runs, not every such curve was filed as active; the % refers to the signal ratio; note: series mostly up to about 77 µM)
# In short: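 Screening used HEK 293T SBE-bla cells at 4,000/well. Test agents: 5 hr, 37 C. Detection: FRET substrate, 2 hr RT, then excitation 405 nm with emissions at 460 and 530 nm.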
# [17] = target: Thyrotropin-releasing hormone receptor (Homo sapiens) (UniProt P34981); test: qHTS assay to identify small molecule antagonists of the thyrotropin-releasing hormone receptor (TRHR) signaling pathway (AID 1346877; active = well fitted inhibition curve with a large enough effect in the repeat runs, not every such curve was filed as active; note: series mostly up to about 51 µM)
# In short: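 Antagonist mode: after a 5 min room-temperature compound exposure, cells were stimulated with 1 nM (final) TRH. Dye-loaded TRHR-HEK293 cells were used, and calcium-dependent fluorescence was followed for 3 min, with 15-point titrations run in triplicate.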
# [18] = qHTS assay to identify small molecule agonists of the estrogen receptor alpha (ER-alpha) signaling pathway in the presence of an antagonist - cell viability counter screen (AID 1259386; active = well fitted curve in the direction sought with a large enough effect in the repeat runs; an effect the other way counts as inactive or inconclusive; note: nearly all actives have a fitted effect of over 30% in size; note: potency is the fitted concentration of half-maximal effect)
# In short: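 Compounds tested at 15 concentrations for 22 h at 37C alongside 10.0nM (final) ICI-182,780 antagonist, in VM7Luc4E2 cells grown in phenol red-free, charcoal-stripped medium. Viability read by CellTiter-Fluor fluorescence after 1 h reagent incubation.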
# [19] = qHTS assay to identify small molecule antagonists of the progesterone receptor (PR) signaling pathway - cell viability counter screen (AID 1346798; active = well fitted curve in the direction sought with a large enough effect in the repeat runs; an effect the other way counts as inactive or inconclusive; note: series mostly up to about 92 µM; nearly all actives have a fitted effect of over 50% in size)
# In short: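 In the same plates used for the beta-lactamase readout, cell viability of compound- and R5020-treated PR-UAS-bla HEK293T cells (16 hr, 37C) was assessed by CellTiter-Glo luminescence.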
# [20] = qHTS assay to identify small molecule agonists of the estrogen receptor beta (ER-beta) signaling pathway - cell viability counter screen (AID 1259380; active = well fitted curve in the direction sought with a large enough effect in the repeat runs; an effect the other way counts as inactive or inconclusive; note: nearly all actives have a fitted effect of over 30% in size; note: potency is the fitted concentration of half-maximal effect)
# In short: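 Cell viability counter screen: CellTiter-Glo luminescence (30 min, room temperature) measured in the same wells as the beta-lactamase readout, after 16 hr compound exposure at 37C of ER-beta-bla HEK293T cells in 2% charcoal-stripped FBS medium.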
# Estrogen receptor beta (Homo sapiens), sequence (Q92731 whole entry, looked up): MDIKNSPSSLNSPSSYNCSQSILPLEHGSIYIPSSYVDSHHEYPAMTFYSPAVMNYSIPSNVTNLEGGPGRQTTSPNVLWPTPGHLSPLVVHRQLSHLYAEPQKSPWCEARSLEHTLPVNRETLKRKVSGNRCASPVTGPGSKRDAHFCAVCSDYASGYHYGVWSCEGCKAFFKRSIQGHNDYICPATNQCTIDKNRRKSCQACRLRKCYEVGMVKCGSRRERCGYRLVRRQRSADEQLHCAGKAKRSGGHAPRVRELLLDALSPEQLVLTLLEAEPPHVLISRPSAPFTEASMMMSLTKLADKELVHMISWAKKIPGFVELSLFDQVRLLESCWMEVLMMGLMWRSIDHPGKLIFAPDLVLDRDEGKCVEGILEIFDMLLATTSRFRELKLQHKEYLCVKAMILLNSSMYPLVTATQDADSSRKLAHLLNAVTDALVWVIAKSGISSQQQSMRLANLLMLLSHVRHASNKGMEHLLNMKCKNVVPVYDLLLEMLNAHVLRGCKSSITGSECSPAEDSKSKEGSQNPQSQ
# Thyrotropin receptor (Homo sapiens), sequence (P16473 whole entry, looked up): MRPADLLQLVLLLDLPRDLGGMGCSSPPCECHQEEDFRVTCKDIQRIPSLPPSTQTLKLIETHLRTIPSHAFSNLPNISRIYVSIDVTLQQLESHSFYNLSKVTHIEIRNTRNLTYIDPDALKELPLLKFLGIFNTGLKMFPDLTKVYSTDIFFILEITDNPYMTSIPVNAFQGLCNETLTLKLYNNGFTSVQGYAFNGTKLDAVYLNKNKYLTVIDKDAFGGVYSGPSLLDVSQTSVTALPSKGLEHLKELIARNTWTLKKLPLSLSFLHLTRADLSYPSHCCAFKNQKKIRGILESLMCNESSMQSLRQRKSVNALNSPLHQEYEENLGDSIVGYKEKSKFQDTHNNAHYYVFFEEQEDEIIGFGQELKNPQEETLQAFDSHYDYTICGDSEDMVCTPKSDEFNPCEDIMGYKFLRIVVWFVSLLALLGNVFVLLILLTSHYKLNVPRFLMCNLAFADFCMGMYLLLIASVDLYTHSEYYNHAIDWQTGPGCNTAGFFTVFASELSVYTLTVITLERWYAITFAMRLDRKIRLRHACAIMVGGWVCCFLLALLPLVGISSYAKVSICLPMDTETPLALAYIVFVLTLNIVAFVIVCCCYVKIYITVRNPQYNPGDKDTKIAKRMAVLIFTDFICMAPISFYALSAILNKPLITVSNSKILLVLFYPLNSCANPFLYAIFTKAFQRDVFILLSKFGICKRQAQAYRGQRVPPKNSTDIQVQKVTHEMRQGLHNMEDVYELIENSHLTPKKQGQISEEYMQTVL
# Estrogen receptor (Homo sapiens), sequence (P03372 whole entry, looked up): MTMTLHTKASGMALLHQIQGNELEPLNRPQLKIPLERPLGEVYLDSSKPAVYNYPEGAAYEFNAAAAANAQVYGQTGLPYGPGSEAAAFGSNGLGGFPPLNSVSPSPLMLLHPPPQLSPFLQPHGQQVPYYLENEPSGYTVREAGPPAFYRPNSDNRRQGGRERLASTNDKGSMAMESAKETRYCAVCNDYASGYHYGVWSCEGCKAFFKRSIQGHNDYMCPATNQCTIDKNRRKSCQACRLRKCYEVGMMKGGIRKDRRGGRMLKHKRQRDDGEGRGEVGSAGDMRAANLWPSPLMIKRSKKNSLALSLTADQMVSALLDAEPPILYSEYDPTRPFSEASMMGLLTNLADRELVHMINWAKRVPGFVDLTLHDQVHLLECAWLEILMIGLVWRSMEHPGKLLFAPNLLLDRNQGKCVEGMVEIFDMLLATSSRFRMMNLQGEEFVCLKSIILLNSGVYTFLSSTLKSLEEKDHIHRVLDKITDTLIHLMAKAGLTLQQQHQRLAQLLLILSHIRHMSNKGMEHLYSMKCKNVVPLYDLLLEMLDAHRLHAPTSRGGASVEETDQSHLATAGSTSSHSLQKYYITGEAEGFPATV
# Progesterone receptor (Homo sapiens), sequence (P06401 whole entry, looked up): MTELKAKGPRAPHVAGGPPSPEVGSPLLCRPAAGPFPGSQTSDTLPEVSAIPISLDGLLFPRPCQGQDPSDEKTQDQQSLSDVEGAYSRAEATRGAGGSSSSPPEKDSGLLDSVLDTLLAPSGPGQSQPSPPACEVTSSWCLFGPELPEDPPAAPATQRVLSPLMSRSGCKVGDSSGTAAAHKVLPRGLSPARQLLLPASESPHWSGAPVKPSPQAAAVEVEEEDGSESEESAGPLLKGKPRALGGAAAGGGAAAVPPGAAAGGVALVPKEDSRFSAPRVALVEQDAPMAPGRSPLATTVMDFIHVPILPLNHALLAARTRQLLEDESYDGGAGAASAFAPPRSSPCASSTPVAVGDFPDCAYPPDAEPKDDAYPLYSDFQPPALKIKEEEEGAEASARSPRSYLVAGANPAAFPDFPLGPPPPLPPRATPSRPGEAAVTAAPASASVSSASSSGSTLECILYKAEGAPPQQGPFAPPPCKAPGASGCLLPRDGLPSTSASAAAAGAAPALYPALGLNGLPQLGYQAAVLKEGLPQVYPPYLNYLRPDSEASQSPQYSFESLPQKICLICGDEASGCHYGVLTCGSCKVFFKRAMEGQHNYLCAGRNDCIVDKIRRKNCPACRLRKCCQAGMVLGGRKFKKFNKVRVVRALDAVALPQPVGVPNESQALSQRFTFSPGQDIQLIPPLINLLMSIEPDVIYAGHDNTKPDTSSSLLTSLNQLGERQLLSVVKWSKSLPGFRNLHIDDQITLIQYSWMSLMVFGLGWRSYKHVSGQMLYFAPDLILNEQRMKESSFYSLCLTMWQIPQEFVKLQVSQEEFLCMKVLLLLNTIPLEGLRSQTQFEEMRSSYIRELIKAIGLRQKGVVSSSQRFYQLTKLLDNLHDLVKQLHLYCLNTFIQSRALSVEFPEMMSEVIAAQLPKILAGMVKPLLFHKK
# Thyrotropin-releasing hormone receptor (Homo sapiens), sequence (P34981 whole entry, looked up): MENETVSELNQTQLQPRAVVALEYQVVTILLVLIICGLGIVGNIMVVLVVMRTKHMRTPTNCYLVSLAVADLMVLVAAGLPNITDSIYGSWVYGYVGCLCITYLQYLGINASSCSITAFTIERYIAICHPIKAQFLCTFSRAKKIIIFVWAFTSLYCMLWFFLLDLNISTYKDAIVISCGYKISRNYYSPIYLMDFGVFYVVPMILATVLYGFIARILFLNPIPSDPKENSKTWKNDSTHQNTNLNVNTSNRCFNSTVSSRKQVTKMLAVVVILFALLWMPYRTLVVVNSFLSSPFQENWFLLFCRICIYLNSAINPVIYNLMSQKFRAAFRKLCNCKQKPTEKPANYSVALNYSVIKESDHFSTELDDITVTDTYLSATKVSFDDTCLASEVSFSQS
# Androgen receptor (Homo sapiens), sequence (P10275 whole entry, looked up): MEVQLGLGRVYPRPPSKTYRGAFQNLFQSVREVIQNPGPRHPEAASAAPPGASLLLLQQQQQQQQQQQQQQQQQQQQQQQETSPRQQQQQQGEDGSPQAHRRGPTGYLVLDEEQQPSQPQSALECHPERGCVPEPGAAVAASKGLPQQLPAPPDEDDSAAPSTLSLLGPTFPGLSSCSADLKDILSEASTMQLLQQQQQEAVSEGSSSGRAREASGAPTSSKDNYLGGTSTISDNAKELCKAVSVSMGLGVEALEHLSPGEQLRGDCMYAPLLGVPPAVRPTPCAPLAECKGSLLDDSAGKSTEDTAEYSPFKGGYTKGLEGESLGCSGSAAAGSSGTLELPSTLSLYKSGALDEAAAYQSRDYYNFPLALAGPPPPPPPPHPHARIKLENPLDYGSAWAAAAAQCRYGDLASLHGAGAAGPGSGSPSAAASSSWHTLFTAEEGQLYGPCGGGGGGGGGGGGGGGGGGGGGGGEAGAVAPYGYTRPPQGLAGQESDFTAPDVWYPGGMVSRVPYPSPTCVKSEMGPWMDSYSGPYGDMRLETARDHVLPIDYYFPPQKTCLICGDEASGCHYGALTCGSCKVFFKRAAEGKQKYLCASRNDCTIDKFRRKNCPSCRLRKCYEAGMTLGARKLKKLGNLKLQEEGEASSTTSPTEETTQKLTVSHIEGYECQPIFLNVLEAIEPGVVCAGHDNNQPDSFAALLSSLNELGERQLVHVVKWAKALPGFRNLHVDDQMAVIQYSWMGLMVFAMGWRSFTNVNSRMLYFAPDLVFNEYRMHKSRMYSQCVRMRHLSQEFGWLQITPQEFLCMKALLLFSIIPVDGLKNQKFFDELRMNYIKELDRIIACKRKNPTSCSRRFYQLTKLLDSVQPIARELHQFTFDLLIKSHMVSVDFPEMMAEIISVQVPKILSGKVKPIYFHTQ
SMILES,Potency [1],Potency [2],Potency [3],Potency [4],Potency [5],Potency [6],Potency [7],Potency [8],outcome [9],Potency [10],Potency [11],Potency [12],Potency [13],Potency [14],Potency [15],outcome [16],Potency [17],Potency [18],Potency [19],Potency [20]
O=[N+]([O-])C(Br)(CO)CO,inactive,34.4 µM (active),inactive,inactive,inactive,inactive,inactive,inactive,inactive,inactive,inactive,inactive,inactive,inactive,inactive,inactive,inactive,,,
O=C(N[C@H](c1ccccc1)[C@@H]1CN2CCC1CC2)c1c(Cl)ccc(C(F)(F)F)c1Cl,inactive,13.9 µM (active),inactive,39.2 µM (active),,,,,inactive,inactive,,,,inactive,inactive,,,,,
CCOc1ccc(C(C)(C)COCc2cccc(Oc3ccccc3)c2)cc1,inactive,inactive,inactive,inactive,inactive,,inactive,inactive,inactive,inactive,inactive,inactive,,inactive,,,inactive,inactive,,
O=C(O)C(F)(F)C(F)(F)C(F)(F)C(F)(F)C(F)(F)C(F)(F)C(F)(F)C(F)(F)C(F)(F)C(F)(F)F,inactive,inactive,inactive,inactive,inactive,,inactive,,,,,inactive,,inactive,,inactive,inactive,inactive,inactive,
C[C@H]1CNCCc2ccc(Cl)cc21,inactive,inactive,inactive,inactive,inactive,,,inactive,inactive,inactive,inactive,inactive,,inactive,,inactive,inactive,inactive,inactive,
C=CC[C@]1(O)CC[C@H]2[C@@H]3CCC4=CC(=O)CCC4=C3C=C[C@@]21C,inactive,13.3 µM (active),inactive,,inactive,,inactive,inactive,inactive,,,,,inactive,inactive,,inactive,,inactive,inactive
NNC(=O)c1cccnc1,inactive,inactive,,,inactive,,inactive,inactive,inactive,inactive,inactive,inactive,,inactive,inactive,inactive,inactive,inactive,inactive,inactive
ClP(Cl)(Cl)(Cl)Cl,inactive,inactive,,,inactive,,inactive,inactive,inactive,,,inactive,inactive,inactive,,inactive,inactive,,inactive,inactive
O=C(NC(=O)c1c(F)cccc1F)Nc1ccc(OC(F)(F)C(F)OC(F)(F)F)c(Cl)c1 (configuration not stated),inactive,inactive,,inactive,inactive,,inactive,inactive,inactive,inactive,inactive,inactive,inactive,inactive,inactive,inactive,inactive,inactive,inactive,inactive
CCOP(=S)(OCC)Oc1nc(Cl)c(Cl)cc1Cl,inactive,inactive,,inactive,inactive,,inactive,inactive,inactive,27.4 µM (active) and 54.5 µM (active),inactive,,61.3 µM (active) and inactive,inactive,inactive,,,inactive,,38.6 µM (active)
COc1c(C(C)(C)C)cc([N+](=O)[O-])c(C)c1[N+](=O)[O-],inactive,inactive,,inactive,inactive,,inactive,inactive,,,inactive,inactive,,inactive,inactive,inactive,,inactive,inactive,inactive
CC(C)(C)c1cc([N+](=O)[O-])cc([N+](=O)[O-])c1O,inactive,6.84 µM (active),inactive,,15.3 µM (active),,inactive,,inactive,inactive,inactive,,,,inactive,inactive,,19.3 µM (active),,
CC(C)(Cl)[N+](=O)[O-],inactive,inactive,inactive,,inactive,,,,inactive,inactive,inactive,,,inactive,inactive,,inactive,inactive,inactive,inactive
Cn1cc[n+](C)c1 (tested in a mixture with another compound),inactive,inactive,,,inactive,,inactive,inactive,inactive,inactive,,inactive,inactive,inactive,inactive,,inactive,inactive,inactive,inactive
